According to ChEMBL document CHEMBL3988442, “University of Dundee, Small-Polar-MMV Screening Library” (2021):

Each compound was assayed against T1, Aspartate--tRNA(Asp/Asn) ligase (Mycobacterium tuberculosis (strain ATCC 25618 / H37Rv)) (UniProt P9WFW3) (assay: Assay for Asp RNA synthetase-1 from Mycobacterium tuberculosis). Conditions: 30 µM.
T1 sequence (whole entry): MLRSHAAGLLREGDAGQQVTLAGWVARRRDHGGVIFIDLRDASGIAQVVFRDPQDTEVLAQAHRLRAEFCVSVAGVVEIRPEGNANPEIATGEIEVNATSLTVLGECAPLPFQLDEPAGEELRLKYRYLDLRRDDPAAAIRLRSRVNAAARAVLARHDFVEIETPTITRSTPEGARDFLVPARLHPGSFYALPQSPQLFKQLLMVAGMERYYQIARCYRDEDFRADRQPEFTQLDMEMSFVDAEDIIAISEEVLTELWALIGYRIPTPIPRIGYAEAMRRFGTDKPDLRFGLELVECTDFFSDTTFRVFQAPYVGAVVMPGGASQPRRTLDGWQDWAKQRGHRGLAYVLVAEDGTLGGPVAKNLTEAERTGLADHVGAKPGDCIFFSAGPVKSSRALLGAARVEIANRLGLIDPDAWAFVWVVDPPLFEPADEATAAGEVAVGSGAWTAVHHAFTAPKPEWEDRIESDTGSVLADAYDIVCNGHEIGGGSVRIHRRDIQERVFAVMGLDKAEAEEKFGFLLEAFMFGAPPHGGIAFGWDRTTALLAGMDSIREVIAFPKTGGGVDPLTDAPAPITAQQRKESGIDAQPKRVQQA
Type: functional
Set-up: scale not given: in the data most compounds retested in dose-response had high values

Structure (SMILES) | Percent Effect [%]
O=C(NC1CCN(c2snc3ccccc23)CC1)C1CCC1 | 4.7
O=C(C[C@@H]1COC[C@H]2CN(Cc3ccncc3)C[C@@H]12)N1CCOCC1 | -4.65
O=C1CCC2(CCN(Cc3nccs3)CC2)N1Cc1ccccc1 | -2.78
Cn1nc2c(cc1=O)CN(Cc1nnc(-c3ccco3)o1)CC2 | 15.6
Cc1csc([C@@H]2C[C@@H]3CCN(C(=O)c4cc(C)on4)C[C@H]3O2)n1 | 0.801
COc1cccc(-c2nc(C)c(C(=O)N[C@@H](C)C(=O)O)s2)c1 | -1.66
CCn1cnnc1CNC(=O)N1CCC(Cc2cccnc2)CC1 | -1.93
O=C(c1ccc2c(c1)OCO2)N1CCCSCC1CN1CCCC1 (stereo not given) | -0.0437
c1csc(-c2nc(CN3CCOC(Cn4cccn4)C3)co2)c1 (stereo not given) | 9.95
COc1ccccc1C(O)CNC(=O)NCc1cccnc1OC (stereo not given) | -0.742
CCNC(c1ccc(OC)cc1)c1cccnc1 (stereo not given) | 1.53
Cn1cc(C(=O)N2CC[C@@H]3[C@@H]2CCN3Cc2cccc(F)c2)cn1 | -0.0764
O=C(NCCCn1cncn1)NCC(c1ccccc1)N1CCCC1 (stereo not given) | 0.0576
CC(=O)N1CCCN(Cc2csc(-c3ncccn3)n2)CC1 | 5.15
Cc1noc(CN2CCC(c3ccnn3CCO)CC2)n1 | -2.2
Cc1nc2cc(C(=O)N3CCCC(n4cncn4)C3)ccc2n1C (stereo not given) | -8.92
OCCN1CCOC2(CCCN(c3cccc(F)c3)C2)C1 (stereo not given) | -3.25
OC1(Cn2ccc3ncccc32)CCN(Cc2ccccn2)CC1 | 11.7
O=C(NCc1ccc(OCC2CC2)nc1)c1c(F)cccc1F | -0.03
NC(=O)C1(c2cnccn2)CCCN1Cc1cc2ccccc2o1 (stereo not given) | 3.17
